Results as given in publication PMC7819943, “Rice protein-binding microarrays: a tool to detect cis-acting elements near promoter regions in rice”.
Whole data set: some 68,000 sequences, median “fluorescence intensity (a.u.)” near 9,100, cut for the highest 2% near 16,000. This excerpt belongs to a sample that is enriched for the highest values.

molecular target: OsWRKY34 (Oryza sativa, UniProt Q0JBA9 1-250); assay: protein-binding microarray (RPBM); PBS, 2% BSA, 51.3 ng/ul salmon testes DNA, 50 uM zinc acetate, 200 nM TF, 25 C, 1 h; high values mean tight binding; conditions: protein: recombinant; tags: N-terminal polyhistidine and DsRed monomer fusion (pET32a); label: CyDye5-dUTP incorporated in the synthesized complementary strand; 3' TTTTT single-stranded linker to array surface; dsDNA, one strand shown
Sequence (Q0JBA9 entry or part of it): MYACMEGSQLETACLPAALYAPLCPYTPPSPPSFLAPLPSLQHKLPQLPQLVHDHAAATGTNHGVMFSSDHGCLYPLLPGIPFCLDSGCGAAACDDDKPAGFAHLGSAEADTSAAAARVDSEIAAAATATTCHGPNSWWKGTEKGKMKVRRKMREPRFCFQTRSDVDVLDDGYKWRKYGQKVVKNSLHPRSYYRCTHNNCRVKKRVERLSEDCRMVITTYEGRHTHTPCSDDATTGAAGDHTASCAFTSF
Method in brief: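 The binding signal is fluorescence intensity per feature, in arbitrary units, read on an Axon 4000B scanner. Polyhistidine- and DsRed-tagged transcription factors (N-terminal fusions) from E. coli BL21-CodonPlus were purified on Ni–NTA and applied at 200 nM for 1 h at 25 °C to a double-stranded, BSA-blocked custom Agilent array in buffer with 50 µM zinc acetate.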

| Sequence | binding signal |
| --- | --- |
| AATGTGACCAAGCCAACTTAACTTATTATACTTCTTAGTTCGGAGTCACCTAGTGCAG | 8680 fluorescence intensity (a.u.) |
| TAGTGGGGAGGCGGTGGTGCTGCGGGGAGGGAGGGAGCACCGGAGTCACCTAGTGCAG | 12800 fluorescence intensity (a.u.) |
| GTTCATTTTCATGTTATTTTTCATGTAACTACATTATTATCGGAGTCACCTAGTGCAG | 8990 fluorescence intensity (a.u.) |
| GTGCAGTTTATACATTAACATGTTAATCCCACTTTACTACCGGAGTCACCTAGTGCAG | 10300 fluorescence intensity (a.u.) |
| TCTCTTTTCTTTTCTTTCTTTTTATTTTGTTGTTCCTTTACGGAGTCACCTAGTGCAG | 12600 fluorescence intensity (a.u.) |
| TCCTCTACTGGTTCTACGTCTTCTCATAATCAACCCAAATCGGAGTCACCTAGTGCAG | 11700 fluorescence intensity (a.u.) |
| GACTTTTCACGTAACGTTTGACCATTTATCTTATTTATAACGGAGTCACCTAGTGCAG | 9970 fluorescence intensity (a.u.) |
| GGGAGATTTGTTGCAACGGAGGGCATTGAGTGGTGGGGACCGGAGTCACCTAGTGCAG | 8570 fluorescence intensity (a.u.) |
| AAATTTTTATATGCTGTGTATTTTCTATTTTTTTTATTTTCGGAGTCACCTAGTGCAG | 11100 fluorescence intensity (a.u.) |
| GTTTCAAAATGTTTGACACCGTTGACTTTTTAGTACGTGTCGGAGTCACCTAGTGCAG | 22500 fluorescence intensity (a.u.) |
| CGTTGACTTTTTAGCACATGTTTGACCGTTCGTCTTATTCCGGAGTCACCTAGTGCAG | 29000 fluorescence intensity (a.u.) |
| CCGTTGACTTTTTAGTACGTGTTTGATTCATTCTTAAATACGGAGTCACCTAGTGCAG | 16200 fluorescence intensity (a.u.) |
| CGACAAAATTCAACCGTAATTTCAACGTTTTCCTAACTTTCGGAGTCACCTAGTGCAG | 8990 fluorescence intensity (a.u.) |
| TTTTGACTTTCTCTTACACTGTTTGACCATTTATCTTATTCGGAGTCACCTAGTGCAG | 14000 fluorescence intensity (a.u.) |
| TCTGCGCTCCCGCATGCCGGCCGCTGAATCATCGTCAATCCGGAGTCACCTAGTGCAG | 9000 fluorescence intensity (a.u.) |
| TTTGTTTTTTAATAGATGACGCTGTTGACTTTTTCTCACGCGGAGTCACCTAGTGCAG | 14200 fluorescence intensity (a.u.) |
| GGTGACGGCGGCTGTCTTCTTCGTAGGGTGCGGGGTGGCTCGGAGTCACCTAGTGCAG | 8880 fluorescence intensity (a.u.) |
| CTTACTCTCTCCGTCTCTAAATATTTGACGCCGTTGACTTCGGAGTCACCTAGTGCAG | 12900 fluorescence intensity (a.u.) |
| TGAATGCACCATGTCTTTTGCTCCGTCCGTCATAAAAAAACGGAGTCACCTAGTGCAG | 8950 fluorescence intensity (a.u.) |
| CACACACTCTCCGGTTTTTTTTTCCTTTTCATTTTTTTCTCGGAGTCACCTAGTGCAG | 28000 fluorescence intensity (a.u.) |
| TTGACTTTTTCTCACATGTTTGACCATTCGTCTTATTCAACGGAGTCACCTAGTGCAG | 15400 fluorescence intensity (a.u.) |

| Sequence | binding signal |
| --- | --- |
| TAGCTCACATCGTTTTACGTATCTTCCCAATCTCCTGATCCGGAGTCACCTAGTGCAG | 8950 fluorescence intensity (a.u.) |
| CAGCCCACCGCCGCATCCTCGCAACCACTGTCTCGCTCTCCGGAGTCACCTAGTGCAG | 17000 fluorescence intensity (a.u.) |
| CTGGCGAGCAGAGCAGGGGAGGGGAGGGGAGGGGATCCTGCGGAGTCACCTAGTGCAG | 15800 fluorescence intensity (a.u.) |
| GGTTAGGGTTTGGGGTGGGGAGGGGTGGATGCGCGTGGGCCGGAGTCACCTAGTGCAG | 21600 fluorescence intensity (a.u.) |
| GTGGGTTGGGGTCGGCGAGGGATCCGGGCGGCGGGGTATGCGGAGTCACCTAGTGCAG | 14000 fluorescence intensity (a.u.) |
| CTTATCCACCATCAATGTTCCTGACTTCAATTTTTCGTTGCGGAGTCACCTAGTGCAG | 10500 fluorescence intensity (a.u.) |
| ACTTTAGTTTTTTTCCGTTGCAGCACACGGTTTTTTTTAACGGAGTCACCTAGTGCAG | 9170 fluorescence intensity (a.u.) |
| TTCTTGATCTTTCTGGTTTCTACTGGTTGATTGTACACTTCGGAGTCACCTAGTGCAG | 8500 fluorescence intensity (a.u.) |
| TTTTGGTGGGTGGGTTTGGGACGTTGGATTGGTGGTGGACCGGAGTCACCTAGTGCAG | 12600 fluorescence intensity (a.u.) |
| GATATTTTGCTTGTATTGTTCGACCACTCGTCTTATTAAACGGAGTCACCTAGTGCAG | 8040 fluorescence intensity (a.u.) |
| TGTTTGACACCGTTGACTTTTTAGTCGTGTTTGACCATTCCGGAGTCACCTAGTGCAG | 24400 fluorescence intensity (a.u.) |
| AGCCTATTTCATTTGATATATCATGGTGCATGATCTAATTCGGAGTCACCTAGTGCAG | 11100 fluorescence intensity (a.u.) |
| CGTTTGTACTGTGTGGTGGTTGGTGATTGGGTGTTGTGCCCGGAGTCACCTAGTGCAG | 13900 fluorescence intensity (a.u.) |
| GTGGGAGAGGCCGGCCGAGGGGAGGAGAGGGGAGGGGTGCCGGAGTCACCTAGTGCAG | 10700 fluorescence intensity (a.u.) |
| ATCCAGTGAGCTCGAGGCTTCCCATCTATCCGCCGTTGGTCGGAGTCACCTAGTGCAG | 8260 fluorescence intensity (a.u.) |
| TGATTGCCTTCTCGATTTTGTTTGTCATTGCGTCTTTGCACGGAGTCACCTAGTGCAG | 8190 fluorescence intensity (a.u.) |
| CCAAGCTTGTCGTGCCCGTATGTTCGCGTCCATCGTTGACCGGAGTCACCTAGTGCAG | 19800 fluorescence intensity (a.u.) |
| TCTTCTTCTTGTTTCGGCTTCCGCCTCCGTCCCGCGCGCGCGGAGTCACCTAGTGCAG | 13800 fluorescence intensity (a.u.) |
| TTGACCTTTTTAAAACATTTTTGACCGTTCGTCTTATTCACGGAGTCACCTAGTGCAG | 10600 fluorescence intensity (a.u.) |
| TATATATATATATATATATATATATATATATATATATATCCGGAGTCACCTAGTGCAG | 8650 fluorescence intensity (a.u.) |
| GCACCGGCGCCACCGCCCGCGCCCGCACCACCGCCCACGCCGGAGTCACCTAGTGCAG | 8870 fluorescence intensity (a.u.) |
